In PubChem BioAssay (NCI):
This is part of a sample that, as a whole, favours compounds with a hit. Of some 83,000 tested, about 20% had one in any assay.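 Plates (96-well) were seeded with cells, treated with compound at one concentration, and incubated for 48 hours before percent growth was determined.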 Activity calls are given as the source filed them. Rule for the calls: active = growth percent below 10; inactive = the rest.

Tests used:
Assay in all cases: NCI-60 one-dose screen, 48 h (100 = growth as untreated, 0 = no growth, -100 = all killed)
Details in all cases: 10 µM unless noted
[1] = tested on: SK-MEL-2 melanoma
[2] = tested on: EKVX NSCLC
[3] = tested on: SN12C renal
[4] = tested on: UO-31 renal
[5] = tested on: TK-10 renal
[6] = tested on: ACHN renal
[7] = tested on: A498 renal
[8] = tested on: CCRF-CEM leukemia
[9] = tested on: MOLT-4 leukemia
[10] = tested on: SR leukemia

Measured: growth

COc1ccc(-c2cc(-c3nnc(SCC(=O)Nc4ccc(/C(C)=N\O)cc4)o3)c3ccccc3n2)cc1
inactive: [1] 98% | [2] 103% | [3] 104% | [4] 97.7% | [5] 96.4% | [6] 117% | [7] 101% | [8] 97.9% | [9] 106% | [10] 113%

COCCOC(=O)COc1ccc(OC)cc1
inactive: [1] 120% | [2] 96.6% | [3] 99.7% | [4] 88.9% | [5] 108% | [6] 106% | [7] 88.2% | [8] 104% | [9] 90.7% | [10] 88.2%

CC(C)(C)c1nc2c(s1)c1nc(N)ncc1c1ccc(NS(=O)(=O)c3c(F)cccc3F)c(F)c12
inactive: [1] 50% | [2] 60.5% | [3] 58.9% | [4] 28.9% | [5] 64.4% | [6] 22.6% | [8] 73.3% | [9] 59.5% | [10] 42.3%
active: [7] -2.96%

C#Cc1cccc(Nc2ncnc3ccc(NC(=O)c4ccccc4)cc23)c1
inactive: [1] 85.3% | [2] 52.3% | [3] 76.6% | [4] 56% | [5] 26.1% | [6] 39.6% | [7] 65.4% | [8] 89.7% | [9] 59.5% | [10] 61.8%

Cc1ccc(SC2c3ccc(C)cc3Oc3nc(N)c(C#N)c(N)c32)cc1 (stereo not given)
active: [8] 7.82% | [9] 7.29% | [10] -11.8%
inactive: [1] 65.3% | [2] 59.8% | [3] 79.9% | [4] 48.5% | [5] 69.3% | [6] 68.1% | [7] 106%

N#Cc1c(-c2ccc(F)cc2)nc(N/N=C/c2c[nH]c3ccccc23)nc1N1CCOCC1
active: [10] 6.49%
inactive: [1] 53.4% | [2] 56.1% | [3] 82.2% | [4] 34.5% | [5] 89.9% | [6] 43.4% | [7] 25.6% | [8] 40.5% | [9] 22%

CC(=O)c1cc2c(N)c(C(=O)Nc3ccccn3)sc2nc1C
inactive: [1] 53.6% | [2] 74.7% | [3] 92.7% | [4] 86.7% | [5] 90.8% | [6] 98.9% | [7] 30.3% | [8] 102% | [9] 98.2% | [10] 69.2%

CCN1CCN(c2ccc(NC(=O)Nc3nc4ccc(-c5ccccc5OC)cc4s3)cc2)CC1
active: [1] -65.5% | [2] -68.4% | [3] -82.1% | [4] -91.6% | [5] -48% | [6] -95.5% | [8] -17.3% | [9] -51.7% | [10] -38%
inactive: [7] 70.2%

C=C1C(=O)O[C@H]2[C@H]1CCC(/C=N/c1ncc(Br)cc1N)=C\CC[C@@]1(C)O[C@@H]21
active: [3] -24.8% | [4] -72.3% | [5] -4.72% | [6] 2.47% | [8] 0.102% | [9] -3.09% | [10] -3.64%
inactive: [1] 46.6% | [2] 29% | [7] 78%

COCCc1n(Cc2ccc3ccccc3c2)c2ccccc2[n+]1Cc1ccc2ccccc2c1
inactive: [6] 20.3%
active: [1] -61.6% | [2] 4.7% | [3] -68% | [4] -18.7% | [5] -80.9% | [7] -19.1% | [8] -9.95% | [9] -43.4% | [10] -57%

Cc1cc(Cl)cc(CN(Cc2ccccc2)Cc2c(O)ccc3ccccc23)c1O
inactive: [1] 91% | [2] 99% | [3] 83.5% | [4] 62.2% | [5] 110% | [6] 102% | [7] 76.6% | [8] 99.2% | [9] 104% | [10] 92.9%

Cc1nc2sc(C(=O)Nc3cccc(Cl)c3C)c(N)c2cc1C(C)O (stereo not given)
inactive: [1] 24.2% | [2] 54.5% | [3] 33.5% | [4] 48.7% | [5] 46.3% | [6] 35.7% | [8] 14.2% | [9] 13% | [10] 12%
active: [7] 8.96%

Nc1cc(N)c(S(=O)(=O)O)cc1N=Nc1cc([N+](=O)[O-])ccc1O
inactive: [1] 98.1% | [2] 103% | [3] 100% | [4] 89.4% | [5] 102% | [6] 109% | [7] 103% | [8] 93.9% | [9] 90.5% | [10] 90.3%

Nc1c(C(=O)Nc2ccccn2)sc2nc3c(cc12)CCCC3
active: [10] 9.84%
inactive: [1] 35.1% | [2] 55.2% | [3] 50.1% | [4] 61.6% | [5] 97.5% | [6] 69.8% | [7] 48.3% | [8] 36.9% | [9] 29.8%

COc1cc2nc3c(=O)n(CCN(C)C)cnn3c(=O)c2cc1OC
inactive: [1] 101% | [2] 95.7% | [3] 104% | [4] 89.6% | [5] 103% | [6] 105% | [7] 92.7% | [8] 146% | [9] 104% | [10] 105%

COc1ccc2c(c1)Oc1nc(N)c(C#N)c(N)c1C2Sc1ccc(SC)cc1 (stereo not given)
active: [1] -25.6% | [4] 5.13% | [5] -16.4% | [6] -66.3% | [8] -2.59% | [9] 0.548% | [10] -17.5%
inactive: [2] 32.6% | [3] 21.7% | [7] 95.4%

Cc1nnc(/N=C2\NC(=O)/C(=C/c3ccc(N(C)C)cc3)S2)s1
inactive: [1] 83.1% | [2] 82.8% | [3] 83.8% | [4] 70.6% | [5] 87.3% | [6] 71.8% | [7] 67% | [8] 62.6% | [9] 80.8% | [10] 44.2%

COc1ccc(C(=O)c2cc(OC)c(OC)c(OC)c2)cc1OC(=O)C(Cl)(Cl)Cl
active: [8] 8.37% | [10] 6.59%
inactive: [1] 29.8% | [2] 61.3% | [3] 30.9% | [4] 39.1% | [5] 65.6% | [6] 31.8% | [7] 46.5% | [9] 11.8%

O=C(CCc1nnc2sc(OCc3ccccc3)nn12)c1nc2ccc([N+](=O)[O-])cc2[nH]1
inactive: [1] 95.6% | [2] 89.3% | [3] 106% | [4] 67.2% | [5] 131% | [6] 97% | [7] 111% | [8] 104% | [9] 95.4% | [10] 84.1%

CCOCc1cc(C(C)(C)C)ccc1O
inactive: [1] 110% | [2] 98.3% | [3] 102% | [4] 94.5% | [5] 93.8% | [6] 105% | [7] 74.2% | [8] 101% | [9] 99.4% | [10] 88.7%

CCCn1cc(/C=N\N=C2\C(=O)Nc3ccc(C)cc32)c2ccccc21
active: [8] -0.646% | [9] -9.9%
inactive: [1] 35.1% | [2] 50.5% | [3] 49.9% | [4] 60% | [5] 107% | [6] 55.7% | [7] 57.2% | [10] 11.6%

Fc1ccc(N/N=C/c2ccc(-n3cccn3)cc2)cc1
inactive: [1] 103% | [2] 81.3% | [3] 108% | [4] 80.4% | [5] 111% | [6] 91.7% | [7] 119% | [8] 89.5% | [9] 89% | [10] 64.1%

CSc1nc(-c2cccs2)c2c(N)[nH]nc2n1
inactive: [1] 104% | [2] 73.1% | [3] 109% | [4] 84.1% | [5] 93.4% | [6] 101% | [7] 66.7% | [8] 109% | [9] 87% | [10] 73.3%

COc1ccc2c(c1)OC13Oc4cc(OC)ccc4C=C1CCCCC3=C2
inactive: [1] 80.2% | [2] 88.8% | [3] 93.6% | [4] 84.7% | [5] 86.8% | [6] 104% | [7] 98.2% | [8] 80.9% | [9] 80.6% | [10] 99%

CCOc1ccc(C2N(c3cc(OC)c(OC)c(OC)c3)C(=O)C2(F)F)cc1 (stereo not given)
inactive: [1] 91.8% | [2] 75.3% | [3] 51% | [4] 51.9% | [5] 103% | [6] 55.3% | [7] 92.3% | [8] 10.2% | [9] 18.1% | [10] 16.2%
